Conditions in all cases: mRNA level, 48 h; actives raise or lower the signal
Read-out in assay [1]: Bcl-2 (BID) gene, BID (gene 637)
The experiment in a line: LTEA_HepaRG_BID: Life Technologies and Expression Analysis (LTEA) Assay for Bcl-2 (BID) gene using HepaRG (AID 2283476). An outline of the steps: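 Duplicate 48 h treatments of HepaRG cells in serum-free induction medium spanned 100 uM downward in half-log steps, 0.5% DMSO. Transcript change quantified by qRT-PCR against three housekeeping genes, fitted up or down versus DMSO.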

Read-out in another assay: Caspase-3 (Homo sapiens) (UniProt P42574)
Kind of assay: LTEA_HepaRG_CASP3: Life Technologies and Expression Analysis (LTEA) Assay for cysteine-aspartic acid protease (CASP3) using HepaRG (AID 2283477). An outline of the steps:
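Read-out is CASP3 mRNA level by TaqMan qRT-PCR in human HepaRG cells after 48 h chemical exposure. Eight half-log concentrations topping at 100 uM were tested in 0.5% DMSO; gain or loss was fitted relative to DMSO.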

Read-out in assay [2]: Cytochrome P450 (CYP24A1), CYP24A1 (gene 1591)
The experiment in a line: LTEA_HepaRG_CYP24A1: Life Technologies and Expression Analysis (LTEA) Assay for Cytochrome P450 (CYP24A1) using HepaRG (AID 2283478). The procedure, abridged: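 HepaRG, 48 h chemical exposure, 8-pt half-log CRC from 100 uM, 0.5% DMSO vehicle, duplicates. Endpoint: CYP24A1 mRNA by Fluidigm TaqMan qRT-PCR, normalized ACTB/GAPDH/POLR2A; gain/loss fit vs DMSO.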

Read-out in assay [3]: Cytochrome P450 (CYP1A2), CYP1A2 (gene 1544)
Kind of assay: LTEA_HepaRG_CYP1A2: Life Technologies and Expression Analysis (LTEA) Assay for Cytochrome P450 (CYP1A2) using HepaRG (AID 2283479). The procedure, abridged:
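CYP1A2 transcript induction or loss, quantified by Fluidigm qRT-PCR against three housekeeping genes, was fitted bidirectionally against 0.5% DMSO controls. Human HepaRG cells received eight half-log concentrations from 100 uM over 48 h.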

Read-out in assay [4]: cysteine-aspartic acid protease (CASP8), CASP8 (gene 841)
The experiment in a line: LTEA_HepaRG_CASP8: Life Technologies and Expression Analysis (LTEA) Assay for cysteine-aspartic acid protease (CASP8) using HepaRG (AID 2283480). An outline of the steps: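 Concentration-response in duplicate up to 100 uM (half-log steps, 0.5% DMSO) on differentiated HepaRG cultures for 48 h. Expression change of CASP8 mRNA is determined by TaqMan qRT-PCR with housekeeping-gene normalization.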

Read-out in assay [5]: Cytochrome P450 (CYP2B6), CYP2B6 (gene 1555)
The experiment in a line: LTEA_HepaRG_CYP2B6: Life Technologies and Expression Analysis (LTEA) Assay for Cytochrome P450 (CYP2B6) using HepaRG (AID 2283481). An outline of the steps:
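HepaRG cells plated 48 h, switched to serum-free induction medium, then dosed 48 h (8 points, half-log from 100 uM, 0.5% DMSO). RNA isolated; CYP2B6 expression measured by qRT-PCR; gain or loss fitted relative to DMSO.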

Read-out in assay [6]: Cytochrome P450 2C19 (Homo sapiens) (UniProt P33261)
Kind of assay: LTEA_HepaRG_CYP2C19: Life Technologies and Expression Analysis (LTEA) Assay for CYP2C19 using HepaRG (AID 2283482). The procedure, abridged:
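Transcript levels of CYP2C19 were quantified by qRT-PCR after HepaRG cells were treated for 48 hours with test chemicals up to 100 uM (eight half-log concentrations, 0.5% DMSO vehicle). Gain or loss of signal was fitted relative to DMSO.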

Read-out in a further assay: CYP2C8 (gene 1558)
Kind of assay: LTEA_HepaRG_CYP2C8: Life Technologies and Expression Analysis (LTEA) Assay for CYP2C8 using HepaRG (AID 2283483). An outline of the steps:
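This is a transcriptional endpoint in HepaRG cultures: 48 h exposure, highest concentration 100 uM. CYP2C8 mRNA is quantified by TaqMan qRT-PCR.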

Read-out in a further assay: CYP2C9 (gene 1559)
Kind of assay: LTEA_HepaRG_CYP2C9: Life Technologies and Expression Analysis (LTEA) Assay for CYP2C9 using HepaRG (AID 2283484). An outline of the steps:
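Eight-point concentration-response (highest 100 uM, half-log dilutions) in HepaRG cells for 48 h; CYP2C9 expression by qRT-PCR normalized to ACTB, GAPDH, POLR2A. Bidirectional fit, DMSO baseline.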

Read-out in a further assay: CYP2E1 (gene 1571)
The experiment in a line: LTEA_HepaRG_CYP2E1: Life Technologies and Expression Analysis (LTEA) Assay for CYP2E1 using HepaRG (AID 2283485). The procedure, abridged:
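CYP2E1 transcript measured by Fluidigm qRT-PCR against three housekeeping genes in human HepaRG cells treated 48 h (top 100 uM, half-log steps, 0.5% DMSO vehicle). Gain or loss fitted relative to DMSO baseline.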

Read-out in the next assay: CYP4A11 (gene 1579)
Kind of assay: LTEA_HepaRG_CYP4A11: Life Technologies and Expression Analysis (LTEA) Assay for CYP4A11 using HepaRG (AID 2283486). An outline of the steps: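 HepaRG, 48 h chem exposure, 8 conc (100 uM top, half-log), 0.5% DMSO vehicle; qRT-PCR readout, housekeeping-gene normalized; bidirectional curve fit vs DMSO baseline.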

Read-out in assay [7]: Cytochrome P450 3A4 (Homo sapiens) (UniProt P08684)
The experiment in a line: LTEA_HepaRG_CYP3A4: Life Technologies and Expression Analysis (LTEA) Assay for CYP3A4 using HepaRG (AID 2283487). An outline of the steps:
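In a human hepatic line (HepaRG), duplicate wells were treated 48 h with up to 100 uM chemical in half-log dilutions. Endpoint: CYP3A4 mRNA induction or loss relative to 0.5% DMSO vehicle, by qRT-PCR.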

Read-out in assay [8]: DNA damage-inducible transcript 3 (DDIT3), DDIT3 (gene 1649)
Kind of assay: LTEA_HepaRG_DDIT3: Life Technologies and Expression Analysis (LTEA) Assay for DNA damage-inducible transcript 3 (DDIT3) using HepaRG (AID 2283488). An outline of the steps:
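DDIT3 transcript was quantified by qRT-PCR with ACTB/GAPDH/POLR2A normalization after 48 h chemical treatment of differentiated HepaRG cells in 0.5% DMSO. Dosing was eight-point, half-log, top 100 uM, duplicate wells. Curves fitted bidirectionally versus DMSO.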

Read-out in assay [9]: Pro-epidermal growth factor (Homo sapiens) (UniProt P01133)
Kind of assay: LTEA_HepaRG_EGF: Life Technologies and Expression Analysis (LTEA) Assay for Epidermal growth factor (EGF) using HepaRG (AID 2283489). An outline of the steps: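 HepaRG, 48 h dosing, 100 uM top, half-log x8, 0.5% DMSO. Readout: TaqMan qRT-PCR (Fluidigm array), housekeeping-normalized. Gain or loss of signal fit vs DMSO.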

Read-out in assay [10]: Early growth response protein 1 (EGR1) transcription factor, EGR1 (gene 1958)
Kind of assay: LTEA_HepaRG_EGR1: Life Technologies and Expression Analysis (LTEA) Assay for Early growth response protein 1 (EGR1) transcription factor using HepaRG (AID 2283490). An outline of the steps: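 EGR1 expression change in human HepaRG after 48 h chemical exposure, assessed by housekeeping-normalized qRT-PCR; concentration-response up to 100 uM, fitted in both directions against DMSO controls.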

Read-out in assay [11]: Ezrin (EZR), EZR (gene 7430)
Kind of assay: LTEA_HepaRG_EZR: Life Technologies and Expression Analysis (LTEA) Assay for Ezrin (EZR) using HepaRG (AID 2283491). The procedure, abridged: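 Gain or loss of EZR mRNA is scored relative to 0.5% DMSO in human HepaRG cultures treated 48 h with test chemicals in duplicate, eight half-log concentrations from 100 uM.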

Read-out in assay [12]: Cytochrome P450 3A7 (Homo sapiens) (UniProt P24462)
Kind of assay: LTEA_HepaRG_CYP3A7: Life Technologies and Expression Analysis (LTEA) Assay for CYP3A7 using HepaRG (AID 2283492). The procedure, abridged: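 Human HepaRG liver cells, 48 h post-plating, switched to serum-free induction medium and exposed in duplicate for 48 h. Dosing: 100 uM top, half-log dilutions, 8 points, 0.5% DMSO vehicle. Read-out: CYP3A7 mRNA, gain or loss fitted against DMSO baseline.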

Read-out in a further assay: CYP3A5 (gene 1577)
The experiment in a line: LTEA_HepaRG_CYP3A5: Life Technologies and Expression Analysis (LTEA) Assay for CYP3A5 using HepaRG (AID 2283493). An outline of the steps: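 mRNA levels were quantified by qRT-PCR on Fluidigm arrays and normalized to three housekeeping genes. Differentiated HepaRG cells received 48 h exposure (top 100 uM, half-log steps, 0.5% DMSO vehicle, duplicate); bidirectional fitting versus DMSO.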

Read-out in assay [13]: Fatty Acid-Binding Protein 1 (FABP1), FABP1 (gene 2168)
The experiment in a line: LTEA_HepaRG_FABP1: Life Technologies and Expression Analysis (LTEA) Assay for Fatty Acid-Binding Protein 1 (FABP1) using HepaRG (AID 2283494). An outline of the steps:
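Values reflect bidirectional concentration-response fitting of FABP1 mRNA change against 0.5% DMSO controls. Human HepaRG cultures received eight half-log doses (top 100 uM) for 48 h; expression quantified by TaqMan qRT-PCR with housekeeping-gene normalization.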

Read-out in assay [14]: Cytochrome P450 4A22 (Homo sapiens) (UniProt Q5TCH4)
Kind of assay: LTEA_HepaRG_CYP4A22: Life Technologies and Expression Analysis (LTEA) Assay for Cytochrome P450 4A22 (CYP4A22) using HepaRG (AID 2283495). The procedure, abridged: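 Readout is CYP4A22 transcript induction or loss, quantified by qRT-PCR and normalized to ACTB, GAPDH and POLR2A. Human HepaRG cells receive test chemicals for 48 h at eight half-log concentrations from 100 uM in 0.5% DMSO.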

Calls of active or inactive are those of the source. Rule for the calls: active = hit-call score of the fitted dose curve at least 0.9, where 1 is the maximum; inactive = score below 0.9.

Sequence of Cytochrome P450 3A4 (Homo sapiens) (P08684 whole entry, looked up): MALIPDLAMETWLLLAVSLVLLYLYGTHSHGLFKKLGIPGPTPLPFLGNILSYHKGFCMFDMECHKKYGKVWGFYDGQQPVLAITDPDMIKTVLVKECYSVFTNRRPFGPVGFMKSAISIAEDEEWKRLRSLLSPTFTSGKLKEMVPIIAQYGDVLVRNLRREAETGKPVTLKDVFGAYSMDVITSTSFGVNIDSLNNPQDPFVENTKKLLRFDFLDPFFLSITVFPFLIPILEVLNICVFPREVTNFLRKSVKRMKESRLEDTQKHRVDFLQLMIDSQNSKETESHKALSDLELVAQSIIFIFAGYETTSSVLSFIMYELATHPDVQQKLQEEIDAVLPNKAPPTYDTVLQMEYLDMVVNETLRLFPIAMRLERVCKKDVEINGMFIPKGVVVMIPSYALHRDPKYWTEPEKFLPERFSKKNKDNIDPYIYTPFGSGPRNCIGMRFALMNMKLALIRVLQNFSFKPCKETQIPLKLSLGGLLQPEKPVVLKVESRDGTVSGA
Sequence of Cytochrome P450 2C19 (Homo sapiens) (P33261 whole entry, looked up): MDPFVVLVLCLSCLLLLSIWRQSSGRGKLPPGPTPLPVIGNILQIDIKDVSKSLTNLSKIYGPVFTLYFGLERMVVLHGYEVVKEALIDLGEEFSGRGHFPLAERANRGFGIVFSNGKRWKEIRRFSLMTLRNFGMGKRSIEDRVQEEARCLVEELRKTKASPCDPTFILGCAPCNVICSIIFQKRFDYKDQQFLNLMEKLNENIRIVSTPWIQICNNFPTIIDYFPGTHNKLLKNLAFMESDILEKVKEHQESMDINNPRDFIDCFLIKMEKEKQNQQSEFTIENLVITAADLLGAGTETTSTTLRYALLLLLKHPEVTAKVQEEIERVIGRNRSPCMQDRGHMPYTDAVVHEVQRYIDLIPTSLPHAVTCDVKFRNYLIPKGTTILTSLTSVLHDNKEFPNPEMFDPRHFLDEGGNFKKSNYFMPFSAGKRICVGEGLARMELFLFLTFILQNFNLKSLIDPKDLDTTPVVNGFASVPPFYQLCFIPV
Sequence of Cytochrome P450 3A7 (Homo sapiens) (P24462 whole entry, looked up): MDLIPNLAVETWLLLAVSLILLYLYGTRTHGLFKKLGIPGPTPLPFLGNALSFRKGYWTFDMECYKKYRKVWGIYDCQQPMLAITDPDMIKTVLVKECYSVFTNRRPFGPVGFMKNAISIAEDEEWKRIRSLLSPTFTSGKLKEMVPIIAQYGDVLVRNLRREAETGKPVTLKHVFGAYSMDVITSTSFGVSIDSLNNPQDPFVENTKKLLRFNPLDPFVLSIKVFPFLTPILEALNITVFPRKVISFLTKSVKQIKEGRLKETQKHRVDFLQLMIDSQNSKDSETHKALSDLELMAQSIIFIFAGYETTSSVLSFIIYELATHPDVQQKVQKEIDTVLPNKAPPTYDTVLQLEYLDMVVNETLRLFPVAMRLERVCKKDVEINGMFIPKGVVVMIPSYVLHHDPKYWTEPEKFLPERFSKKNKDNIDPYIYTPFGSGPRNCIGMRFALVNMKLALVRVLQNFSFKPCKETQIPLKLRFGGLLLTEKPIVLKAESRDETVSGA
Sequence of Caspase-3 (Homo sapiens) (P42574 whole entry, looked up): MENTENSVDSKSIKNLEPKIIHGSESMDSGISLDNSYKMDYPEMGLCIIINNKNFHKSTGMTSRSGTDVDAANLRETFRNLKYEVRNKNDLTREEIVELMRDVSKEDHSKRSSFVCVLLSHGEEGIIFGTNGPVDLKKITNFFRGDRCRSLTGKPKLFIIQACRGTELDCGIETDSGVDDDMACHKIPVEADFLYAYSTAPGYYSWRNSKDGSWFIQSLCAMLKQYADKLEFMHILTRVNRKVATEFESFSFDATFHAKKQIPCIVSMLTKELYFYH

Regarding `CCOCCOCCOCCO`, the result (in assay [1]; in the assay with Caspase-3 (Homo sapiens); in assay [2]; in assay [3]; in assay [4]; in assay [5]) was inactive. Further, the outcome (in assay [6]; with CYP2C8 (gene 1558); with CYP2C9 (gene 1559); with CYP2E1 (gene 1571); in the assay with CYP4A11 (gene 1579); in [7]) was inactive. For the same molecule, the call (in assay [8]; in assay [9]; in assay [10]; in [11]; in [12]; with CYP3A5 (gene 1577)) was inactive. For the same molecule, the outcome in [13] and in assay [14] was inactive.

As usually defined, the AC50 is the midpoint of the concentration-response curve, whichever way the signal moves. Consider `C=CCCCCCCCCC(=O)O`, for which the outcome (in [1]; in the assay with Caspase-3 (Homo sapiens); in assay [2]; in assay [4]; in assay [5]; in assay [6]) was inactive. Moreover, the result (with CYP2C8 (gene 1558); in the assay with CYP2C9 (gene 1559); with CYP2E1 (gene 1571); with CYP4A11 (gene 1579); in assay [7]; in [8]) was inactive. Moreover, the molecule was classed as inactive (in assay [9]; in [10]; in assay [11]; in assay [12]; with CYP3A5 (gene 1577); in assay [13]). In assay [14], the molecule was classed as inactive. Moreover, the concentration at half-maximal activity (AC50) in assay [3] is 50 µM (active).

As for `CC[C@H]1CC[C@H](NCc2cc3c(cc2OC)[C@H]2C[C@H]2C(=O)N3C)[C@H](c2ccccc2)N1`, the molecule was called inactive (in assay [1]; with Caspase-3 (Homo sapiens); in [2]; in assay [4]; with CYP2C9 (gene 1559); in assay [9]). Further, the call in assay [10], in assay [11] and in assay [13] was inactive. For the same molecule, the AC50 was 33.8 µM (active) in assay [3]; 11.7 µM (active) in assay [5]; 10.8 µM (active) in assay [6]; 11.1 µM (active) with CYP2C8 (gene 1558); 50 µM (active) with CYP2E1 (gene 1571); 81.8 µM (active) with CYP4A11 (gene 1579). For the same molecule, the half-maximal activity concentration (AC50) in [7] is 14.2 µM (active); in assay [8], 50 µM (active); in assay [12], 8.34 µM (active); with CYP3A5 (gene 1577), 50 µM (active); in assay [14], 76.8 µM (active).

`COc1ccc(/C=C/S(=O)(=O)NC(=O)c2ccc(C)cc2Cl)cc1`: the molecule was classed as inactive (in [1]; with Caspase-3 (Homo sapiens); in assay [2]; in assay [3]; in [4]; in [6]). For the same molecule, the outcome (in the assay with CYP2C8 (gene 1558); with CYP2C9 (gene 1559); with CYP4A11 (gene 1579); in assay [7]; in assay [8]; in [9]) was inactive. The call (in assay [10]; in assay [11]; with CYP3A5 (gene 1577); in assay [13]; in [14]) was inactive. The AC50 in [5] is 89.8 µM (active); in the assay with CYP2E1 (gene 1571), 69.6 µM (active); in [12] it was 20.1 µM (active).

With `CC(=O)OCCC(C)C`, the molecule was called inactive (in [1]; with Caspase-3 (Homo sapiens); in assay [2]; in assay [3]; in assay [4]; in assay [5]). Moreover, the molecule was classed as inactive (in assay [6]; with CYP2C8 (gene 1558); with CYP2C9 (gene 1559); with CYP2E1 (gene 1571); with CYP4A11 (gene 1579); in assay [7]). The molecule was called inactive (in assay [8]; in [9]; in assay [10]; in assay [11]; in assay [12]; with CYP3A5 (gene 1577)). Also, the molecule was called inactive in assay [13] and in assay [14].

Take `COCCOCCOCCOC`: the result (in assay [1]; with Caspase-3 (Homo sapiens); in assay [2]; in assay [3]; in [4]; in assay [5]) was inactive. Further, the outcome (in assay [6]; with CYP2C8 (gene 1558); with CYP2C9 (gene 1559); in the assay with CYP2E1 (gene 1571); with CYP4A11 (gene 1579); in [7]) was inactive. The result (in assay [8]; in [9]; in [10]; in [11]; in [12]; with CYP3A5 (gene 1577)) was inactive. Moreover, the molecule was called inactive in [13] and in assay [14].

The values are drawn from PubChem BioAssay (EPA / NIEHS).
